Several values for one entry are separate records, joined by “and”; a condition that tells them apart may be missing. Equal values may be shown once. Where a structure was tested more than once in an assay, its records may differ in their call. Activity calls are given as the source filed them. Unless noted, the call rests on the fitted dose curve; in most records, active means well fitted curve in the direction sought with a large enough effect in the repeat runs; inconclusive means weak or mixed curves; inactive means no such curve, though single readings can be large; an effect the other way counts as inactive or inconclusive.

Our source for the Potency and outcome values is PubChem BioAssay (Tox21).

Assay [1] in a line: qHTS assay to test for compound auto fluorescence at 535 nm (green) in HEK293 cells (AID 720680). (In general: qHTS replaces the single test concentration by a dilution series.)
Assay [2] in a line: qHTS assay to test for compound auto fluorescence at 460 nm (blue) in HEK293 cell free culture (AID 720681). In outline: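 Test compounds were pinned into cell-free culture medium (DMEM with 10% FBS) and fluorescence was read directly at Ex/Em 405/460 nm. Signals were expressed as fluorescence equivalents of triamterene, with DMSO vehicle as control.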
Assay [3] is described as follows: qHTS assay to test for compound auto fluorescence at 535 nm (green) in HEK293 cell free culture (AID 720682). In outline: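 No cells present: wells hold DMEM supplemented with 10% FBS, into which compound or vehicle is pinned. Green emission is then recorded (485 nm excitation, 535 nm emission) and scaled to fluorescein.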
A short description of assay [4]: qHTS assay to test for compound auto fluorescence at 590 nm (red) in HepG2 cell free culture (AID 720684). In outline:
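Red fluorescence (540 nm excitation, 590 nm emission) was measured after compound transfer into cell-free MEM supplemented with 10% FBS. Values are equivalencies against Rose Bengal sodium.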

Assay [5] can be described thus: qHTS assay to test for compound auto fluorescence at 460 nm (blue) in HepG2 cell free culture (AID 720685). In outline:
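Compound (23 nL) or DMSO pinned into cell-free MEM with 10% FBS; blue fluorescence read at 405/460 nm excitation/emission, expressed as auto-fluorescence equivalency to triamterene.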

A short description of assay [6]: qHTS assay to test for compound auto fluorescence at 535 nm (green) in HepG2 cell free culture (AID 720686).
The nature of assay [7]: qHTS assay to test for compound auto fluorescence at 460 nm (blue) in HepG2 cells (AID 720687). In outline:
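Cells (2,000/well in MEM with 10% FBS) attached overnight at 37 C, then were exposed to compound or DMSO for 1 hr at 37 C, 5% CO2. Fluorescence read at Ex/Em 405/460 nm, expressed as triamterene-equivalent signal.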

The target of assay [8] is Glucocorticoid receptor (Homo sapiens) (UniProt P04150). Put plainly: qHTS assay to identify small molecule agonists of the glucocorticoid receptor (GR) signaling pathway (AID 720691; active means well fitted activation curve with a large enough effect in the signal ratio in the repeat runs, not every such curve was filed as active; inconclusive means weak or mixed curves, or effect the other way; inactive means no such curve, though single readings can be large or run the other way; the % refers to the signal ratio; further: potency means the concentration at half of the fitted maximal effect). In outline: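 Reporter read-out: fluorescence intensity following 2 h room-temperature LiveBLAzer B/G FRET substrate loading. Prior step: GR-bla HeLa cells held 4 h, then treated 18 h at 37 C.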
Sequence of Glucocorticoid receptor (Homo sapiens) (P04150 whole entry, looked up): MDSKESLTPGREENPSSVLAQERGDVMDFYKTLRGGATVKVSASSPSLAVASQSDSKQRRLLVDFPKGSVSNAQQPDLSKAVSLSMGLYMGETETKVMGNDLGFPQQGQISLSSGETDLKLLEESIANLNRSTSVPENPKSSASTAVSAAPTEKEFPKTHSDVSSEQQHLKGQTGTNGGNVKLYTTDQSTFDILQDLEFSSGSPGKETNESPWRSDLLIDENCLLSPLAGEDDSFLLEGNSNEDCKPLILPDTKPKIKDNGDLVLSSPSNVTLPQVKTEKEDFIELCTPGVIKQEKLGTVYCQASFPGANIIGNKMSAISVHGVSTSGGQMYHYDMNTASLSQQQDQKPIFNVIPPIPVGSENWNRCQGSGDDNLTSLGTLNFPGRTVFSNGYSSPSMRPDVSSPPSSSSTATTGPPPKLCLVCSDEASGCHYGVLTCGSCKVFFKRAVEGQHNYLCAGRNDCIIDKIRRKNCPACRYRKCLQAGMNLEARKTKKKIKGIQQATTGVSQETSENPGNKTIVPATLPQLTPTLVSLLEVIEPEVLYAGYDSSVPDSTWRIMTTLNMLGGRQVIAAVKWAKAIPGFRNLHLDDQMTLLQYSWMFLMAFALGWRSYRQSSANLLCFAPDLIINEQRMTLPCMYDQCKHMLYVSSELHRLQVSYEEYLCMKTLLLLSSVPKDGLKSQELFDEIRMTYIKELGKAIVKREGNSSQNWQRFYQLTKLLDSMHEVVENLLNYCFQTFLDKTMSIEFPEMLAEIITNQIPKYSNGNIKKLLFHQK

The target is the same in assay [9]. Put plainly: qHTS assay to identify small molecule antagonists of the glucocorticoid receptor (GR) signaling pathway (AID 720692; active means well fitted inhibition curve with a large enough effect in the signal ratio in the repeat runs, not every such curve was filed as active; inconclusive means weak or mixed curves, or effect the other way; inactive means no such curve, though single readings can be large or run the other way; the % refers to the signal ratio). In outline: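 Dexamethasone (5 nM final) stimulated a stably integrated GRE-beta-lactamase reporter in HeLa cells during 18 h co-incubation with compounds; signal was quantified as fluorescence intensity of B/G FRET substrate after 2 h.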

Assay [10] in a line: qHTS assay to identify small molecule antagonists of the glucocorticoid receptor (GR) signaling pathway - cell viability counter screen (AID 720693). Further: nearly all actives have a fitted effect of over 55% in size.
The nature of assay [11]: qHTS assay for identifying genotoxic compounds that show differential cytotoxicity against isogenic chicken DT40 cell lines with known DNA damage response pathways - wild type cell line (AID 743012). Further: nearly all actives have a fitted effect of over 60% in size. Further: potency means the concentration at half of the fitted maximal effect. In outline:
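Using parental DT40 (300 cells/well), compounds delivered in DMSO incubate 40 h at 37 C/5% CO2. CellTiter-Glo reagent then stands 30 min at room temperature, and luminescence gives cell viability.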

Assay [12] is described as follows: qHTS assay for identifying genotoxic compounds that show differential cytotoxicity against isogenic chicken DT40 cell lines with known DNA damage response pathways - Rev3 mutant cell line (AID 743014). Further: nearly all actives have a fitted effect of over 55% in size. Further: potency means the concentration at half of the fitted maximal effect.
Assay [13] can be described thus: qHTS assay for identifying genotoxic compounds that show differential cytotoxicity against isogenic chicken DT40 cell lines with known DNA damage response pathways - Rad54/Ku70 mutant cell line (AID 743015). Further: nearly all actives have a fitted effect of over 60% in size. Further: potency means the concentration at half of the fitted maximal effect.
Assay [14] can be described thus: qHTS assay to identify small molecule antagonists of the androgen receptor (AR) signaling pathway - cell viability counter screen (AID 743033; further: nearly all actives have a fitted effect of over 45% in size).
The nature of assay [15]: qHTS assay to identify small molecule antagonists of the androgen receptor (AR) signaling pathway using the MDA cell line - cell viability counter screen (AID 743041; further: nearly all actives have a fitted effect of over 45% in size). In outline: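 MDA-kb2 AR-luc human breast carcinoma cells (MMTV-luciferase, AR/GR responsive) were treated with compounds plus R1881 agonist for 16 h at 37 °C. Viability was read as CellTiter-Fluor fluorescence in the same wells as the reporter assay.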

Assay [16] concerns the target Androgen receptor (Homo sapiens) (UniProt P10275). Put plainly: qHTS assay to identify small molecule antagonists of the androgen receptor (AR) signaling pathway (AID 743035; active means well fitted inhibition curve with a large enough effect in the signal ratio in the repeat runs, not every such curve was filed as active; inconclusive means weak or mixed curves, or effect the other way; inactive means no such curve, though single readings can be large or run the other way; the % refers to the signal ratio). In outline:
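Using qHTS, AR-UAS-bla GripTite HEK293 cells received compound, then R1881, and were cultured 16 h at 37C/5% CO2 before a 2 h room-temperature LiveBLAzer B/G FRET substrate step and fluorescence measurement.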

The target is the same in assay [17]. In words: qHTS assay to identify small molecule agonists of the androgen receptor (AR) signaling pathway (AID 743036; active means well fitted activation curve with a large enough effect in the signal ratio in the repeat runs, with a control signal flat, not every such curve was filed as active; inconclusive means weak or mixed curves, or effect the other way; inactive means no such curve, though single readings can be large or run the other way; the % refers to the signal ratio). In outline:
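Quantitative HTS of the Tox21 10K library in HEK293 cells bearing a stably integrated UAS-controlled beta-lactamase reporter. Compound exposure lasted 16 h at 37C. Reporter activity was detected by FRET substrate fluorescence after 2 h at room temperature.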

The nature of assay [18]: qHTS assay to identify small molecule antagonists of the thyroid receptor (TR) signaling pathway - cell viability counter screen (AID 743064). Further: nearly all actives have a fitted effect of over 50% in size. Further: potency means the concentration at half of the fitted maximal effect. In outline:
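Rat GH3 pituitary tumor cells stably expressing two TR response elements driving luciferase were plated, rested 4 h, then dosed with library compounds and T3 (1 nM final). After 23.5 h at 37 °C, CellTiter-Fluor was added for 30 min and fluorescence recorded.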

A short description of assay [19]: qHTS assay to test for compound auto fluorescence at 590 nm (red) in HEK293 cell free culture (AID 720683). In outline: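 Tox21 10K library compounds were pinned into cell-free DMEM with 10% FBS and fluorescence was read at excitation 540 nm. Activity is expressed as Rose Bengal sodium equivalency.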

Sequence of Androgen receptor (Homo sapiens) (P10275 whole entry, looked up): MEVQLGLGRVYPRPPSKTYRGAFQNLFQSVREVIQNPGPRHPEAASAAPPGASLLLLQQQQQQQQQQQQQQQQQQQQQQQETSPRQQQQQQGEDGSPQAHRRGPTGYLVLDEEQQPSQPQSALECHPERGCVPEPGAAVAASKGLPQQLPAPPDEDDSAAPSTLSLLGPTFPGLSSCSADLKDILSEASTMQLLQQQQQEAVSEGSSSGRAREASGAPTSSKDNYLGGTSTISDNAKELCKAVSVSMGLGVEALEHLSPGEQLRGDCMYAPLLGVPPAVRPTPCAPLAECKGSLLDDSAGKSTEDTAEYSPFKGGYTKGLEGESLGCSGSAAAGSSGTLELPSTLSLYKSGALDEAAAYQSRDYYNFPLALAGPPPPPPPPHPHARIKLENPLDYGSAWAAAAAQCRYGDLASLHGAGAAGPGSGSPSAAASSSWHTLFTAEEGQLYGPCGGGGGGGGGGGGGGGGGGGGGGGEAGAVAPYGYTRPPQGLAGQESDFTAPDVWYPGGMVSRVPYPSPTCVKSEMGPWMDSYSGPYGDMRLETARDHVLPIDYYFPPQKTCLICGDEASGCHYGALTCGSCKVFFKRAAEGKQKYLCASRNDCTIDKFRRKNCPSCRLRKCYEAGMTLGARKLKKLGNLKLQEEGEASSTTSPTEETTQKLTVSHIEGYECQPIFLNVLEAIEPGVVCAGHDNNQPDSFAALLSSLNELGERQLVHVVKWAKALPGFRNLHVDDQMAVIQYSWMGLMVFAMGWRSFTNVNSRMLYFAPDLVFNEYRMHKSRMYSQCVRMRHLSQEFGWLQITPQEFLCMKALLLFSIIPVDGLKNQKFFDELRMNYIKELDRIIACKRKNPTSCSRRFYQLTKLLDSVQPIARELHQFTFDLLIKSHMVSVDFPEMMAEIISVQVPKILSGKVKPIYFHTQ

As for `CCCCCCCCCCC(CO)CCCCCCCC` (stereo not drawn), the Potency result in assay [1], in [2], in assay [3], in assay [4], in [5] and in assay [6] was “inactive” in each case. In addition, the Potency entry in assay [7], in assay [8], in [9], in assay [10], in assay [11] and in [12] was “inactive” each time. Besides, the Potency result in assay [13], in assay [14] and in assay [15] was “inactive” in each case.

As for `c1ccc2c(c1)ccc1ncccc12`, the Potency entry in assay [1], in assay [2], in assay [3], in assay [4], in [5] and in assay [6] was “inactive” throughout. The Potency entry in assay [7], in [8], in [9], in [11], in assay [12] and in assay [13] was “inactive” throughout. For the same molecule, the Potency result in assay [14] and in assay [16] was “inactive” each time. Moreover, in [17], the outcome was inactive.

Take `CC(=O)[C@@]1(O)CC[C@H]2[C@@H]3C[C@H](C)C4=CC(=O)C=C[C@]4(C)[C@@]3(F)[C@@H](O)C[C@@]21C`: the Potency result in [1], in assay [2], in [3], in assay [4], in assay [5] and in assay [6] was “inactive” each time. The Potency entry in assay [7], in assay [11], in assay [14], in assay [15] and in [18] was “inactive” throughout. The Potency in assay [8] was 12.9 nM [inconclusive] (active) and 3.5 nM (active); in assay [13], 43.3 µM (active).

Take `Cc1ccc(C(C)(C)C)cc1`: the Potency result in assay [1], in assay [2], in [3], in assay [19], in assay [4] and in assay [5] was “inactive” each time. The Potency entry in assay [6], in assay [7], in assay [10], in assay [11], in [12] and in assay [13] was “inactive” in each case. The Potency result in assay [14], in assay [15] and in assay [18] was “inactive” throughout.

For the molecule `CC(C)[C@@H]1CC[C@@H](C)CC1=O`, the Potency entry in [1], in [2], in assay [3], in [19], in [4] and in [5] was “inactive” in each case. Besides, the Potency entry in assay [6], in assay [7], in [10], in [11], in [12] and in [13] was “inactive” in each case. For the same molecule, in assay [18], the Potency entry was “inactive”.

As for `CCCN1C=CN(C)C1`, the Potency result in [1], in assay [2], in [3], in assay [19], in assay [4] and in assay [5] was “inactive” throughout. Moreover, the Potency result in [6], in [7], in assay [10], in assay [11], in assay [12] and in assay [13] was “inactive” throughout. Besides, the Potency result in assay [15] and in assay [18] was “inactive” in each case.

As for `C=C[C@H]1CN2CC[C@H]1C[C@H]2[C@H](O)c1ccnc2ccc(OC)cc12`, the Potency result in assay [1], in assay [2], in [3], in [19], in [4] and in assay [5] was “inactive” in each case. The Potency result in [6], in assay [7], in [10] and in assay [14] was “inactive” in each case. The Potency in [11] was 13.3 µM (active) and 8.41 µM (active) and 54.5 µM (active); in assay [12] it was 23.7 µM (active) and 13.3 µM (active) and 27.3 µM (active); in assay [18] it was “inactive and 43.3 µM (active)”.

As to `Cc1ccc(C(C)(C)C)c(O)c1`, the Potency entry in [1], in [2], in [3], in assay [4], in assay [5] and in assay [6] was “inactive” each time. The Potency entry in [7] and in assay [15] was “inactive” throughout. Moreover, the Potency in assay [11] was 54.5 µM (active); in assay [12], “inactive and 48.6 µM (active)”; in assay [13], “inactive and 43.3 µM (active)”.

Consider `CCC(=O)O[C@H]1[C@H](O[C@@H]2[C@@H](C)[C@H](O[C@H]3C[C@@](C)(OC)[C@@H](O)[C@H](C)O3)[C@@H](C)C(=O)O[C@H](CC)[C@@](C)(O)[C@H](O)[C@@H](C)C(=O)[C@H](C)C[C@@]2(C)O)O[C@H](C)C[C@@H]1N(C)C`, for which the Potency result in [1], in [2], in [3], in assay [4], in [5] and in assay [6] was “inactive” in each case. For the same molecule, the Potency entry in assay [7], in assay [8], in assay [10], in [14] and in [15] was “inactive” in each case. Also, the Potency in assay [11] was 40.5 µM (active); in [12], “inactive and 20.3 µM (active)”; in [13] it was “inactive and 36.1 µM (active)”.
